These results are taken from PubChem BioAssay (Tox21).

Structures are written as SMILES. Several values for one entry are separate records, joined by “and”; a condition that tells them apart may be missing. Equal entries are not always repeated. Inconclusive results are not listed. A structure can be active in one record and inactive in another. Activity calls are given as the source filed them. Calls come from the whole dose curve; as a rule, active = well fitted curve in the direction sought with a large enough effect in the repeat runs; inconclusive = weak or mixed curves; inactive = no such curve, though single readings can be large; an effect the other way counts as inactive or inconclusive.

Test [1] in a line: qHTS RealTime-Glo MT Cell Viability Assay in HepG2 cells - 8 hour (AID 1224873). Note: nearly all actives have a fitted effect of over 55% in size. Put shortly:
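HepG2 cells mixed with RealTime-Glo MT reagents (NanoLuc plus cell-permeant prosubstrate) were seeded at 600 cells/well, incubated 5 h at 37 C/5% CO2, then pinned with compounds in DMSO; nonlytic luminescence tracked viability during 40 h treatment.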

Test [2] is described as follows: A CellTox Green Cytotoxicity Assay to monitor cytotoxicity in HEK293 cells - 24 hour (AID 1224875). Note: series mostly up to about 77 µM; nearly all actives have a fitted effect of over 45% in size. Put shortly: (§1)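 Dead-cell fluorescence measured kinetically: asymmetric cyanine dye, HEK293, 600 cells/well, 5 h settle, 23 nL cpd/DMSO, 37 C, reads 0–40 h every 8 h.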
Test [3] can be described thus: A CellTox Green Cytotoxicity Assay to monitor cytotoxicity in HepG2 cells - 16 hour (AID 1224876). Note: nearly all actives have a fitted effect of over 45% in size. Note: potency is the fitted concentration of half-maximal effect. Put shortly: (§2)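 First, HepG2 cells (600/well) mixed with reagent were plated; second, after 5 h at 37 C they received compounds via pintool; third, fluorescence was measured at 0 h through 40 h at 8 h intervals.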
The nature of test [4]: qHTS RealTime-Glo MT Cell Viability Assay in HepG2 cells - 32 hour (AID 1224877). Note: nearly all actives have a fitted effect of over 55% in size. Put shortly:
(§3)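 HepG2 cells were seeded at 600 cells/well together with NanoLuc luciferase and a cell-permeant prosubstrate, preincubated 5 h at 37 C/5% CO2, then pin-dosed with compounds in DMSO. Nonlytic luminescence from viable cells was read at each time point.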

Test [5] is described as follows: A CellTox Green Cytotoxicity Assay to monitor cytotoxicity in HepG2 cells - 24 hour (AID 1224878). Note: nearly all actives have a fitted effect of over 45% in size. Put shortly:
as §2

Test [6] in a line: A CellTox Green Cytotoxicity Assay to monitor cytotoxicity in HepG2 cells - 40 hour (AID 1224879). Note: nearly all actives have a fitted effect of over 40% in size. Put shortly:
as §2

A short description of test [7]: qHTS RealTime-Glo MT Cell Viability Assay in HEK293 cells - 0 hour (AID 1224880). Note: top concentration of the series differs between compounds; nearly all actives have a fitted effect of over 45% in size. In a few lines: (§4)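 600 HEK293 cells per well, dispensed already mixed with RealTime-Glo MT reagents. Compound dosing came 5 h later. The same wells were read for luminescence at 0, 8, 16, 24, 32 and 40 h of exposure at 37 C.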
The nature of test [8]: A CellTox Green Cytotoxicity Assay to monitor cytotoxicity in HEK293 cells - 32 hour (AID 1224881). Note: nearly all actives have a fitted effect of over 40% in size. In a few lines:
as §1

Test [9] in a line: A CellTox Green Cytotoxicity Assay to monitor cytotoxicity in HepG2 cells - 0 hour (AID 1224882). Note: nearly all actives have a fitted effect of over 35% in size. In a few lines: as §2
Test [10] in a line: A CellTox Green Cytotoxicity Assay to monitor cytotoxicity in HepG2 cells - 32 hour (AID 1224883). Note: nearly all actives have a fitted effect of over 50% in size. Put shortly: as §2
Test [11] is described as follows: A CellTox Green Cytotoxicity Assay to monitor cytotoxicity in HEK293 cells - 8 hour (AID 1224884). Note: nearly all actives have a fitted effect of over 35% in size. Put shortly:
as §1

Test [12] in a line: qHTS RealTime-Glo MT Cell Viability Assay in HepG2 cells - 16 hour (AID 1224885). Note: nearly all actives have a fitted effect of over 50% in size. In a few lines: as §3
Test [13] can be described thus: qHTS RealTime-Glo MT Cell Viability Assay in HEK293 cells - 8 hour (AID 1224887). Note: top concentration of the series differs between compounds; nearly all actives have a fitted effect of over 50% in size. Put shortly: as §4
Test [14] in a line: A CellTox Green Cytotoxicity Assay to monitor cytotoxicity in HEK293 cells - 16 hour (AID 1224888). Note: nearly all actives have a fitted effect of over 35% in size. In a few lines:
as §1

Test [15] can be described thus: qHTS RealTime-Glo MT Cell Viability Assay in HepG2 cells - 0 hour (AID 1224889). Note: nearly all actives have a fitted effect of over 50% in size. In a few lines: as §3
The nature of test [16]: A CellTox Green Cytotoxicity Assay to monitor cytotoxicity in HepG2 cells - 8 hour (AID 1224890). Note: nearly all actives have a fitted effect of over 45% in size. In a few lines:
as §2

Test [17] can be described thus: qHTS assay to identify small molecule antagonists of the estrogen receptor alpha (ER-alpha) signaling pathway using the BG1 cell line in the presence of 0.1 nM 17-beta-estradiol - cell viability counter screen (AID 1259241). Note: nearly all actives have a fitted effect of over 40% in size. Put shortly:
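CellTiter-Fluor read (30 min, 37C) on ER-alpha/ERE-luc VM7Luc4E2 cells; 22 hr compound treatment; agonist 0.1 nM E2 final; same-well multiplex.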

The nature of test [18]: qHTS RealTime-Glo MT Cell Viability Assay in HEK293 cells - 24 hour (AID 1224886). For activity change, negative = cytotoxicity: top concentration of the series differs between compounds. Note: nearly all actives have a fitted effect of over 50% in size. Note: potency is the fitted concentration of half-maximal effect. In a few lines:
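HEK293 cells were seeded at 600 cells/well together with NanoLuc luciferase and cell-permeant prosubstrate, preincubated 5 h at 37 C/5% CO2, then given compound in DMSO by pintool. Luminescence from viable-cell prosubstrate reduction was read repeatedly over 40 h.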

The nature of test [19]: qHTS RealTime-Glo MT Cell Viability Assay in HEK293 cells - 40 hour (AID 1224874). Note: nearly all actives have a fitted effect of over 50% in size. Note: potency is the fitted concentration of half-maximal effect. The following applies: RealTime-Glo luminescence; max response: stronger effect = lower value. In a few lines: as §4
% is set by controls: 0 for no effect and ±100 for the full control effect.

Regarding `Oc1ccc(-c2ccc(O)cc2)cc1`, the Potency result in [1], in test [2], in test [3], in test [4], in test [5] and in [6] was “inactive” each time. The Potency entry in [7], in test [8], in test [9], in test [10], in test [11] and in [12] was “inactive” throughout. Further, the Potency entry in test [13], in test [14], in test [15], in test [16] and in [17] was “inactive” in each case.
As for `OCCN1CN(CCO)CN(CCO)C1`, the Potency result in [1], in test [2], in test [3], in test [4], in test [5] and in [6] was “inactive” each time. In addition, the Potency entry in test [7], in [8], in test [9], in test [10], in [11] and in test [12] was “inactive” throughout. The Potency entry in test [18], in test [13], in test [14], in [15] and in test [16] was “inactive” in each case.
As to `CC1CCCNC1` (stereo unspecified), the Potency result in [1], in [2], in test [3], in [4], in [5] and in [6] was “inactive” in each case. For the same molecule, the Potency entry in [7], in test [9], in [10], in [11], in [12] and in [18] was “inactive” throughout. Besides, the Potency entry in test [13], in test [14], in test [15], in test [16] and in [17] was “inactive” each time. Also, in test [19], the max response was -11.1% (inactive).
Turning to `Clc1ccc(C(Cn2ccnc2)OCc2c(Cl)cccc2Cl)c(Cl)c1` (stereo unspecified), the Potency result in test [1], in [2], in test [4], in test [11], in [12] and in test [14] was “inactive” in each case. Moreover, the Potency entry in [17] was “inactive”. Also, the Potency in test [19] and in [18] was 16.9 µM (active) in each case.
As for `O=S(O)O`, in test [1], the viability change, negative = cytotoxic is 3.13% [at 15.8 µM] (inactive). Besides, the activity change was -0.851% [at 15.8 µM, stronger effect = higher value] (inactive) in test [2] and 1.02% [at 15.8 µM, stronger effect = higher value] (inactive) in test [14]. For the same molecule, the cytotoxicity increase in test [3] was -6.63% [at 15.8 µM] (inactive); in [6], -12.9% [at 15.8 µM] (inactive); in test [8], 0.593% [at 15.8 µM] (inactive); in test [10], -11% [at 15.8 µM] (inactive); in test [11], 0.551% [at 15.8 µM] (inactive); in test [16], -4.46% [at 15.8 µM] (inactive). For the same molecule, the activity change, negative = cytotoxic was 4.15% [at 15.8 µM] (inactive) in [4] and 2.97% [at 15.8 µM] (inactive) in [12]. The figures for the cytotoxicity in [5] and in test [9] were -9.86% [at 15.8 µM] (inactive) and -14.5% [at 15.8 µM] (inactive), respectively. Moreover, the activity change, negative = cytotoxicity in [7] was 10.2% [at 15.8 µM] (inactive); in test [13], 3.5% [at 15.8 µM] (inactive); in test [15], -7.74% [at 15.8 µM] (inactive); in test [17], 0.521% [at 19 µM] (inactive).
As for `COc1ccc(C#N)cc1`, the Potency result in [1], in test [2], in [3], in [4], in [5] and in [6] was “inactive” throughout. In addition, the Potency entry in test [7], in [8], in test [10], in [11], in [12] and in test [18] was “inactive” in each case. The Potency result in [13], in test [14], in test [15], in test [16] and in [17] was “inactive” each time. Moreover, the max response in test [19] was -13.1% (inactive).
In the case of `CC(=O)Nc1ccc(O)cc1`, the Potency result in [1], in test [2], in test [4], in [5], in [6] and in test [7] was “inactive” throughout. The Potency result in test [8], in test [9], in test [10], in test [11], in test [12] and in [18] was “inactive” throughout. Moreover, the Potency entry in [13], in test [14], in test [15], in [16] and in test [17] was “inactive” each time. Also, the max response in test [19] was 7.7% (inactive) and -11.8% (inactive) and 15.1% (inactive).
On to `CSc1c(Cl)c(Cl)c(Cl)c(Cl)c1Cl`, for which the Potency entry in [1], in test [4], in test [7], in [9], in test [11] and in test [12] was “inactive” throughout. In addition, the Potency result in test [15], in test [16] and in [17] was “inactive” in each case. Besides, the max response in test [19] is -20.6% (inactive). The Potency in test [3] was 48.7 µM (active).
Turning to `Clc1ccc(C(c2ccccc2Cl)C(Cl)Cl)cc1` (stereo unspecified), the Potency result in test [1], in test [2], in test [3], in [4], in test [5] and in test [6] was “inactive” throughout. The Potency entry in test [7], in test [8], in [10], in test [11], in [12] and in [13] was “inactive” throughout. Moreover, the Potency result in [14] and in [16] was “inactive” in each case. The max response in test [19] was -26.4% (inactive). Moreover, the Potency in test [18] is 38.9 µM (active) and inactive.
